Results: PubChem BioAssay (NCATS)
Calls of active or inactive are those of the source. Unless noted, calls come from the whole dose curve; as a rule, active = well fitted inhibition curve with a large enough effect; inconclusive = small, poorly fitted or top-dose-only effect; inactive = flat fitted curve, though single readings scatter.

Biological target: Ubiquitin carboxyl-terminal hydrolase 1 (Homo sapiens) (UniProt O94782)
Assay: Inhibitors of USP1/UAF1: Pilot qHTS (AID 504865); note: nearly all actives have a fitted effect of over 35% in size; note: potency is the fitted concentration of half-maximal effect;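 for activity change, negative = inhibition: rhodamine fluorescence freed from ubiquitin-rhodamine substrate followed over time; top concentration of the series differs between compounds; % is set by controls: 0 for no effect and ±100 for the full control effect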
Details: purified USP1/UAF1, Ub-rhodamine cleavage fluorescence; series mostly up to 114 µM; activity change, negative = inhibition: at the top concentration
Outline: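 USP1/UAF1 complex at 1 nM preincubated 15 min at room temperature with compound, then Ub-Rho substrate added at 150 nM final. Fluorescence (480/540 nm) read kinetically in 50 mM HEPES pH 7.8, 0.5 mM EDTA, 1 mM TCEP, 0.1 mg/ml BSA, 0.01% Tween-20.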

Chain of Ubiquitin carboxyl-terminal hydrolase 1 (Homo sapiens) (O94782 whole entry, looked up): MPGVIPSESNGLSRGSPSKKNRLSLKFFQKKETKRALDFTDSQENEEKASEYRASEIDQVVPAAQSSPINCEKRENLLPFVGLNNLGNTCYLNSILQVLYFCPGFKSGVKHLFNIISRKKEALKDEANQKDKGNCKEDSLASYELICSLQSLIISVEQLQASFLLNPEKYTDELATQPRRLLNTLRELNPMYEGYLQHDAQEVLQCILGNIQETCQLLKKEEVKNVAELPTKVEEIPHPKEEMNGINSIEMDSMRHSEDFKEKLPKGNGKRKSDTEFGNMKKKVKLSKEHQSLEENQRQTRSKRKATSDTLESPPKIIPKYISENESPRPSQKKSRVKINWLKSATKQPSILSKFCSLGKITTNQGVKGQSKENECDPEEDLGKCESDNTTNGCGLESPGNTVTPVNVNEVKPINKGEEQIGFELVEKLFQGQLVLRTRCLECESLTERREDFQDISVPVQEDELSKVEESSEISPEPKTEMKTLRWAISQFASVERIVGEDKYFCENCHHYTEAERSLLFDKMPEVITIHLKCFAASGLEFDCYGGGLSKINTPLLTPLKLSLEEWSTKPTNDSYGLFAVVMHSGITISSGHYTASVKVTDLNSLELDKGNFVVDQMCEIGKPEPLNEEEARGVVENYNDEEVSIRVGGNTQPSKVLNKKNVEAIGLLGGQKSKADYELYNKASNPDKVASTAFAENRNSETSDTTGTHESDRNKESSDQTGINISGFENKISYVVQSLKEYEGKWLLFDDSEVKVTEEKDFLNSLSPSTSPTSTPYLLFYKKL

| Compound | activity change, negative = inhibition | Potency |
| --- | --- | --- |
| CCNc1nc(Cl)nc(NCC)n1 | 2.69% (inactive) |  |
| Cc1ccc(N=CN(C)C=Nc2ccc(C)cc2C)c(C)c1 | -13.2% (inactive) |  |
| C[C@H]1C(=O)O[C@@H]2CCN3CC=C(COC(=O)[C@](C)(O)[C@]1(C)O)[C@H]23 | 0.385% (inactive) |  |
| COP(=O)(OC)OC=C(Cl)Cl | -4.48% (inactive) |  |
| CC(C)(C)OC(=O)c1ncn2c1[C@@H]1CCCN1C(=O)c1c(Br)cccc1-2 | -4.67% (inactive) |  |
| CC[n+]1c(-c2ccccc2)c2cc(N)ccc2c2ccc(N)cc21 |  | 39.8 µM (active) |
| OC(c1ccccc1)(c1ccccc1)C1CCNCC1 | 3.61% [at 54.9 µM] (inactive) |  |
| O=c1n(Cl)c(=O)n(Cl)c(=O)n1Cl | -9.43% (inactive) |  |
| O=C1NCN(c2ccccc2)C12CCN(CCCOc1ccc(F)cc1)CC2 | -8.58% (inactive) |  |
| Oc1c(Br)cc(Br)cc1Br | -6.45% (inactive) |  |
| N#Cc1nn(-c2c(Cl)cc(C(F)(F)F)cc2Cl)c(N)c1S(=O)C(F)(F)F (stereo not given) | -11.2% (inactive) |  |
| COCC(=O)N(c1c(C)cccc1C)C(C)C(=O)OC (stereo not given) | -1.9% (inactive) |  |
| OC(O)C(Cl)(Cl)Cl | -3.14% (inactive) |  |
| CCC1(c2ccccc2)CCC(=O)NC1=O (stereo not given) | -5.13% (inactive) |  |
| CCCCCCCCC(=O)NCc1ccc(O)c(OC)c1 | -17.4% (inactive) |  |
| CCCCCCCCCCCC[N+](C)(C)CCOc1ccccc1 |  | 79.4 µM (active) |
| CCCCCCCCCCCCCCCC[n+]1ccccc1 |  | 20 µM (active) |
| CNC(=O)Oc1cccc2ccccc12 | -7.79% (inactive) |  |
| COC(=O)C1=C(C)NC(C)=C(C(=O)OC)C1c1ccccc1[N+](=O)[O-] |  | inactive |
| C[N+]1(CCC(C(N)=O)(c2ccccc2)c2ccccc2)CCCCC1 | 0.54% (inactive) |  |
| CN(C)C(=S)SSC(=S)N(C)C |  | inactive |
| CC(C)C(Br)C(=O)NC(N)=O (stereo not given) | 1.73% (inactive) |  |
| c1ccc2nc(N3CCNCC3)ccc2c1 |  | inactive |
| CN(C)C(=O)Oc1cc(OC(=O)N(C)C)cc(C(O)CNC(C)(C)C)c1 (stereo not given) | -3.95% (inactive) |  |

Biological target: DNA dC->dU-editing enzyme APOBEC-3G (Homo sapiens) (UniProt Q9HC16)
Sequence (Q9HC16 whole entry, looked up): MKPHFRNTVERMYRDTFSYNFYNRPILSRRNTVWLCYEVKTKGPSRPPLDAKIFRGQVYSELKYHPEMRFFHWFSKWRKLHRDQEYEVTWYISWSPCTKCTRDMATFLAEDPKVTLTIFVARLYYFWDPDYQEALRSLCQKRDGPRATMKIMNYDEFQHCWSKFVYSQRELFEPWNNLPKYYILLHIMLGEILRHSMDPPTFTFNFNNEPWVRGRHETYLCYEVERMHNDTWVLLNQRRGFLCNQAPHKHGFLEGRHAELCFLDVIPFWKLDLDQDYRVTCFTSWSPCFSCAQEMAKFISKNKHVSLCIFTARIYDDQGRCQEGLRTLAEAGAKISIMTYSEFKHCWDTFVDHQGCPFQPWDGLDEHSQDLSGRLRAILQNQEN
Assay: qHTS for inhibitors of Vif-A3G interactions: Validation (AID 588379); note: 0% is about no effect
Details: Vif-A3G protein interaction assay; series mostly up to 46.1 µM; activity change, negative = inhibition: at the top concentration
Outline: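 Yellow fluorescence (Ex 488, Em 500-530) of Vif-coexpressing HeLa A3G-eYFP cells, scanned by Acumen cytometer, reports blocked A3G degradation. Cells plated at 700/well overnight at 37 deg C before compound addition, then a further overnight compound incubation at 37 deg C.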

| Compound | activity change, negative = inhibition |
| --- | --- |
| O=C1NCN(c2ccccc2)C12CCN(CCCOc1ccc(F)cc1)CC2 | -2.11% (inactive) |
| Oc1ccc2[nH]cc(CCCCN3CC=C(c4ccccc4)CC3)c2c1 | -2.78% (inactive) |
| C[C@@H]1C[C@@H]([C@H](O)CC2CC(=O)NC(=O)C2)C(=O)[C@@H](C)C1 | 0.116% (inactive) |
| CN1[C@@H]2CC[C@H]1CC(OC(=O)c1cc(Cl)cc(Cl)c1)C2 (stereo not given in full) | -1.2% (inactive) |
| c1ccc2nc(N3CCNCC3)ccc2c1 | -3.24% (inactive) |

Biological target: Estrogen receptor (Homo sapiens) (UniProt P03372)
Sequence (P03372 whole entry, looked up): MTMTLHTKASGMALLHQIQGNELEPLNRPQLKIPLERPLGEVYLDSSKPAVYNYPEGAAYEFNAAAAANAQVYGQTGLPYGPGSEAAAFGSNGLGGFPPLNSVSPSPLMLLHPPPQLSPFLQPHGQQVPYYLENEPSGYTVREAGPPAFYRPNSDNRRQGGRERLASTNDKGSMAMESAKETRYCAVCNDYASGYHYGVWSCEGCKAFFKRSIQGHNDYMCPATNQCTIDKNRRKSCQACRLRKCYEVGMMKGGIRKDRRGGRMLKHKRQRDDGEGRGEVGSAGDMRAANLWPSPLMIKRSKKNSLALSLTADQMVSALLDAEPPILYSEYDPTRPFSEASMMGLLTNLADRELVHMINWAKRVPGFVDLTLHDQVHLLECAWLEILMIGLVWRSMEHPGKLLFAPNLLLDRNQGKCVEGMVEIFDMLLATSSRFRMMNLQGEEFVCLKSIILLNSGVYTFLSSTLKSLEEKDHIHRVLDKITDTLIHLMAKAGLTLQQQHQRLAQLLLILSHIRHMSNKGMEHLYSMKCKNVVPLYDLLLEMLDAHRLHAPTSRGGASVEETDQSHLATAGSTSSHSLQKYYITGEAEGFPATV
Assay: qHTS assay for small molecule antagonists of estrogen receptor alpha signaling (AID 588513; active = well fitted curve in the direction sought with a large enough effect in the signal ratio, with a control signal flat, not every such curve was filed as active; inconclusive = small, poorly fitted or top-dose-only effect, or effect the other way, or a change in a side signal; inactive = no such curve, though single readings can be large or run the other way; the % refers to the signal ratio; note: potency is the fitted concentration of half-maximal effect; for activity, negative = inhibition: % is set by controls: 0 for no effect and ±100 for the full control effect)
Details: ER-alpha-UAS-bla HEK293, beta-lactamase ratio, antagonist mode; series mostly up to 76.9 µM; activity, negative = inhibition: at the top concentration
Outline: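 ER-alpha-UAS-bla GripTite HEK 293 cells in 2% charcoal/dextran-treated FBS medium; compounds titrated (1:2, duplicate), then stimulated with 0.5 nM 17-beta-estradiol for 18 h at 37C. CCF4 beta-lactamase fluorescence; Hill-fit IC50 and efficacy.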

| Compound | activity, negative = inhibition | Potency |
| --- | --- | --- |
| C[C@H]1C(=O)O[C@@H]2CCN3CC=C(COC(=O)[C@](C)(O)[C@]1(C)O)[C@H]23 | -16.2% (inactive) |  |
| COP(=O)(OC)OC=C(Cl)Cl |  | inactive |
| NC(N)=NC(=O)c1nc(Cl)c(N)nc1N | 32.5% (inactive) |  |
| Oc1ccc(Cl)cc1Cc1cc(Cl)ccc1O |  | 44.7 µM [inconclusive] (active) |
| O=c1n(Cl)c(=O)n(Cl)c(=O)n1Cl | -14.9% (inactive) |  |
| Oc1c(Br)cc(Br)cc1Br |  | inactive |
| COCC(=O)N(c1c(C)cccc1C)C(C)C(=O)OC (stereo not given) | -26.5% (inactive) |  |
| CCCCCCCCC(=O)NCc1ccc(O)c(OC)c1 | 13.7% (inactive) |  |
| CCCCCCCCCCCC[N+](C)(C)CCOc1ccccc1 |  | 12.6 µM [inconclusive] (active) |
| CNC(=O)Oc1cccc2ccccc12 |  | inactive |
| CN(C)C(=S)SSC(=S)N(C)C |  | inactive |
| O=C(NC(=O)c1c(F)cccc1F)Nc1cc(Cl)c(OC(F)(F)C(F)C(F)(F)F)cc1Cl (stereo not given) | -7.78% (inactive) |  |

Biological target: Estrogen receptor (Homo sapiens) (UniProt P03372)
Assay: qHTS assay for small molecule agonists of estrogen receptor alpha signaling (AID 588514; calls by dose curve; note: nearly all actives have a fitted effect of over 70% in size; note: potency is the fitted concentration of half-maximal effect;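 for activation: 0% = vehicle only and 100% = reference agonist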)
Details: ER-alpha-UAS-bla HEK293, beta-lactamase ratio, 18 h; series mostly up to 76.8 µM; activation: at the top concentration
Outline: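 Efficacy is expressed against 20 nM 17-beta-estradiol (100%) and DMSO basal (0%); EC50 from Hill equation. Assay: beta-lactamase reporter in ER-alpha-UAS-bla HEK 293 cells, 18 h compound incubation, CCF4 detection.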

| Compound | activation | Potency |
| --- | --- | --- |
| CCNc1nc(Cl)nc(NCC)n1 | -0.942% (inactive) |  |
| Cc1ccc(N=CN(C)C=Nc2ccc(C)cc2C)c(C)c1 | -2.47% (inactive) |  |
| C[C@H]1C(=O)O[C@@H]2CCN3CC=C(COC(=O)[C@](C)(O)[C@]1(C)O)[C@H]23 | 7.77% (inactive) |  |
| COP(=O)(OC)OC=C(Cl)Cl |  | inactive |
| CC[n+]1c(-c2ccccc2)c2cc(N)ccc2c2ccc(N)cc21 | 8.78% (inactive) |  |
| CCC(=O)O[C@H]1CC[C@H]2[C@@H]3CCC4=CC(=O)CC[C@]4(C)[C@H]3CC[C@]12C |  | 2.82 µM (active) |
| Oc1c(Br)cc(Br)cc1Br |  | inactive |
| N#Cc1nn(-c2c(Cl)cc(C(F)(F)F)cc2Cl)c(N)c1S(=O)C(F)(F)F (stereo not given) | -5.33% (inactive) |  |
| COP(=S)(OC)Oc1ccc(Sc2ccc(OP(=S)(OC)OC)cc2)cc1 | 19.6% (inactive) |  |
| CNC(=O)Oc1cccc2ccccc12 | 8.95% (inactive) |  |
| O=C(CCl)c1ccc(Cl)cc1Cl | -1.88% (inactive) |  |
| CN(C)C(=S)SSC(=S)N(C)C |  | inactive |
| O=C(NC(=O)c1c(F)cccc1F)Nc1cc(Cl)c(OC(F)(F)C(F)C(F)(F)F)cc1Cl (stereo not given) | 2.03% (inactive) |  |

Biological target: Androgen receptor (Homo sapiens) (UniProt P10275)
Sequence (P10275 whole entry, looked up): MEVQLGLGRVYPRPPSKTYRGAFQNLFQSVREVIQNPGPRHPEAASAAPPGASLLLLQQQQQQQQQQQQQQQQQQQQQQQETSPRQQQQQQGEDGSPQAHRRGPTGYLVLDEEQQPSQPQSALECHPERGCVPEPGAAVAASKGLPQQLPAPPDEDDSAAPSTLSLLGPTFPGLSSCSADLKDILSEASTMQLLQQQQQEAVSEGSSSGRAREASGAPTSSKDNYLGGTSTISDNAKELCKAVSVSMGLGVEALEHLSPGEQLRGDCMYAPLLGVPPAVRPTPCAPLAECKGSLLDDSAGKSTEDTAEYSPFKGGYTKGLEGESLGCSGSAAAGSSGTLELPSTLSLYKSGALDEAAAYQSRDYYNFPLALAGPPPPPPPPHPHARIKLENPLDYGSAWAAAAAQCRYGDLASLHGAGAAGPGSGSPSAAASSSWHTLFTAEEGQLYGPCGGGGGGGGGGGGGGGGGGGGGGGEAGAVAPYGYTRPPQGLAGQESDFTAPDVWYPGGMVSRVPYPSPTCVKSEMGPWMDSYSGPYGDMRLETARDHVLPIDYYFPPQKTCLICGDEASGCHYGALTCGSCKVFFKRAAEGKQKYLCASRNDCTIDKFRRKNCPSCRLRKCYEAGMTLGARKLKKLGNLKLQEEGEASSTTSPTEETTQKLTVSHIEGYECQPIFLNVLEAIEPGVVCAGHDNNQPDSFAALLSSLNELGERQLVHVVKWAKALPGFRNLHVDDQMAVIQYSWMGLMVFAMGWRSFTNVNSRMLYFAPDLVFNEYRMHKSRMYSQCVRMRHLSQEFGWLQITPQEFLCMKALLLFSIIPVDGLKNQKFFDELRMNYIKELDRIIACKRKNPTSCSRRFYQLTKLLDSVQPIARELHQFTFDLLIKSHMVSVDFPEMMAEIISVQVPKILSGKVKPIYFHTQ
Assay: qHTS assay for small molecule agonists of androgen receptor signaling (AID 588515; active = well fitted curve in the direction sought with a large enough effect in the signal ratio, with a control signal flat; inconclusive = small, poorly fitted or top-dose-only effect, or effect the other way, or a change in a side signal; inactive = no such curve, though single readings can be large or run the other way; the % refers to the signal ratio; note: potency is the fitted concentration of half-maximal effect; for activation: % is set by controls: 0 for no effect and ±100 for the full control effect)
Details: AR-UAS-bla HEK293, beta-lactamase ratio, agonist 16 h; activation: hits give high values
Outline: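 Stimulation of an AR-responsive β-lactamase reporter in GripTite HEK293 cells was measured after 16 h compound exposure at 37 °C, via CCF4 fluorescence after 2 h RT. EC50 from Hill fits, normalized to R1881 at 30 nM.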

| Compound | Potency | activation |
| --- | --- | --- |
| CCC(=O)O[C@H]1CC[C@H]2[C@@H]3CCC4=CC(=O)CC[C@]4(C)[C@H]3CC[C@]12C | 0.0089 µM (active) |  |
| COP(=S)(OC)Oc1ccc(Sc2ccc(OP(=S)(OC)OC)cc2)cc1 |  | -10.3% (inactive) |
| O=C(NC(=O)c1c(F)cccc1F)Nc1cc(Cl)c(OC(F)(F)C(F)C(F)(F)F)cc1Cl (stereo not given) |  | -6.9% (inactive) |

Biological target: Androgen receptor (Homo sapiens) (UniProt P10275)
Assay: qHTS assay for small molecule antagonists of androgen receptor signaling (AID 588516; active = well fitted curve in the direction sought with a large enough effect in the signal ratio, with a control signal flat, not every such curve was filed as active; inconclusive = small, poorly fitted or top-dose-only effect, or effect the other way, or a change in a side signal; inactive = no such curve, though single readings can be large or run the other way; the % refers to the signal ratio; note: % is set by controls: 0 for no effect and ±100 for the full control effect)
Details: AR-UAS-bla HEK293, beta-lactamase ratio, antagonist mode, 16 h; series mostly up to 76.8 µM; activity change, negative = inhibition: at the top concentration
Outline: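 AR-UAS-bla GripTite HEK 293 cells (2000/well) treated with compound titrations plus 10 nM R1881 for 16 h at 37C. Beta-lactamase read by CCF4 FRET (460/530 nm); IC50 from Hill fits, normalized to R1881 and DMSO control wells.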

| Compound | activity change, negative = inhibition |
| --- | --- |
| Oc1ccc(Cl)cc1Cc1cc(Cl)ccc1O | -31.1% (inactive) |
| COP(=S)(OC)Oc1ccc(Sc2ccc(OP(=S)(OC)OC)cc2)cc1 | -19.3% (inactive) |
| O=C(NC(=O)c1c(F)cccc1F)Nc1cc(Cl)c(OC(F)(F)C(F)C(F)(F)F)cc1Cl (stereo not given) | -17.9% (inactive) |
